Compounds with a hit are over-represented: about 3.2% of the library has one in this group of screens.
CHT inh: human CHT choline transport inhibition. B-score at 10 µM. CHT-expressing cells, membrane potential dye, choline response; stronger effect = lower value. actives 0.86% (n = 310,000). AID 488975. Q9GZV3;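 active = B-score over 3 SD under the library average, and starting fluorescence ratio not unusually high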;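 also: choline stimulus applied at its EC90 after an EC20 pre-addition; B-score computed on integrated fluorescence ratio after choline addition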
HDAC3 inh: human HDAC3 inhibition | inhibition, % at 8.3 µM | recombinant HDAC3, fluorogenic peptide/trypsin coupled, fluorescence | O15379 | actives 0.15% (n = 320,000); in the data active = inhibition above about 26%, passing the limit was not always enough; inconclusive = no clear call, values can overlap the other calls
Target sequence (O15379 whole entry, looked up): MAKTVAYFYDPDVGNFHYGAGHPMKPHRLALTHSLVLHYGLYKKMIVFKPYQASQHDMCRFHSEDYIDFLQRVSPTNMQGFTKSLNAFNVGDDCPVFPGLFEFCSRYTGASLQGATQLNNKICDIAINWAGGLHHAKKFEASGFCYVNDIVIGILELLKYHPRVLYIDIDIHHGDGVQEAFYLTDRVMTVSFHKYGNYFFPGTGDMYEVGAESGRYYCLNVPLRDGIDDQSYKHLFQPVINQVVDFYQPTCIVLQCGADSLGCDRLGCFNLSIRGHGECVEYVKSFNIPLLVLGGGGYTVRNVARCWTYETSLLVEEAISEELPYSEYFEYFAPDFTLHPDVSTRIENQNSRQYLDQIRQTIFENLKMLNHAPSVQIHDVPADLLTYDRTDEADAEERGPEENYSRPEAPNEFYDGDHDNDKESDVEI
TMEM16A act: mouse TMEM16A channel activation, primary screen | HEK293 TMEM16A/YFP-H148Q/I152L, iodide quench fluorescence; stronger effect = lower value | B-score at 10 µM | actives 0.3% (n = 340,000) | AID 623877;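 active = fluorescence-ratio B-score plate-corrected deviation score at least 3 library SD below zero, with starting fluorescence score within 5 deviations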;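 also: channel opened by trigger with iodide after compound preincubation; score built on the fluorescence ratio of max minus min over baseline; more negative score means more quench and so TMEM16A activation or potentiation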
TMEM16A inh: mouse TMEM16A channel inhibition, primary screen. Q8BHY3. HEK293 TMEM16A/YFP iodide influx fluorescence, ionomycin. normalized B-score (activity score, 25-100; higher = stronger inhibition) at 10 µM. actives 1.2% (n = 310,000);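 active = ratio plate-corrected score three or more library SD toward inhibition, starting fluorescence score within five deviations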;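 also: score derived from kinetic fluorescence span divided by baseline fluorescence per well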
PHOSPHO1 inh: inhibitors of human PHOSPHO1 phosphatase | AID 1565 | actives 1.1% (n = 290,000) | inhibition, % at 13.3 µM | recombinant PHOSPHO1, absorbance phosphatase assay | Q8TCT1; in the data active = inhibition above about 60%
CHT allo act: allosterically activates the human high affinity choline transporter. AID 488977. CHT-expressing cells, membrane potential dye, choline EC20; stronger effect = higher value; LV-AA mutant CHT in HEK293 cells. B-score at 10 µM. actives 0.49% (n = 310,000);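 active = initial fluorescence not abnormally high and integrated response B-score, plate-corrected, over 3 SD above library mean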
* = called active by the depositor; i = inactive; ? = inconclusive; · = not tested or not shown.

SMILES | CHT inh | HDAC3 inh | TMEM16A act | TMEM16A inh | PHOSPHO1 inh | CHT allo act
O=C(COC(=O)CNC(=O)c1ccc(Cl)cc1)Nc1ccc(Cl)cn1 | · | 0.9 | i | · | · | ·
Cc1ccc(C(C)C)c(OCC(=O)NNC(=O)Nc2ccccc2)c1 | i | 6.2 | i | i | · | i
CCS(=O)(=O)N1CCN(c2ncnc3sc(C)c(C)c23)CC1 | i | -2.5 | i | i | -11.4 | i
Cn1c(=O)c(C(=O)c2ccccc2)nc2ccccc21 | i | 18.4 | i | i | 8.8 | i
O=C(CSc1ccc2nnc(-c3cccnc3)n2n1)c1ccccc1 | i | 4.3 | i | i | 34.1 | i
CCCCn1c(NC(=O)c2ccco2)c(S(=O)(=O)c2ccc(C)cc2)c2nc3ccccc3nc21 | · | · | i | · | -2.6 | ·
CCCn1c(/N=C/c2c[nH]c3ccccc23)nc2ccccc21 | i | -3.0 | i | i | -110.4 | i
COc1cc(/C=N/N=C2/NC(=O)C(c3ccccc3)S2)ccc1O (stereo not drawn) | i | ? | i | i | 66.7* | i
O=C1CC(c2ccc(O)cc2)Oc2cc(O)cc(O)c21 (stereo not drawn) | i | 10.7 | i | i | -3.8 | i
NC1(N)OC(CN2C(=O)c3ccccc3C2=O)CS1 (stereo not drawn) | i | 5.4 | i | 100* | 37.5 | i
CN(C)c1ccnc2sc(C(=O)c3ccc(Br)cc3)c(N)c12 | i | 5.8 | i | i | 42.1 | i
Cc1cccc2nc(-c3ccco3)c(Nc3ccc4c(c3)OCO4)n12 | i | -0.7 | i | i | -25.8 | i
C=CCN(C(=O)C1=NN(C2CCS(=O)(=O)C2)C(=O)CC1)c1nc(-c2ccc([N+](=O)[O-])cc2)cs1 (stereo not drawn) | i | -0.6 | -4.68* | i | 1.0 | i
O=c1cc(CSc2nnc(-c3cccs3)n2Cc2ccccc2)nc2sc3ccccc3n12 | i | 1.6 | i | 100* | 69.4* | i
CCn1c(-c2ccccc2Cl)nn(CC(=O)Nc2ccc(OC)cc2)c1=S | i | -3.5 | i | i | 37.5 | i
CCC1=C(CC2NCCc3ccccc32)CC2c3cc(OC)c(OC)cc3CCN2C1 (stereo not drawn) | · | · | i | · | · | ·
CCc1ccccc1N1CCN(S(=O)(=O)c2cc(OC)ccc2OC)CC1 | i | -6.2 | i | i | 35.2 | i
O=C(CCNS(=O)(=O)c1cccs1)Nc1ccccc1F | i | 2.0 | i | i | -1.9 | i
COc1cc(/C=N/N=C2/NC(=O)C(Cc3ccc(F)cc3)S2)ccc1O (stereo not drawn) | i | -7.4 | i | i | -17.0 | i
Cc1cc(C(=O)CSc2nc(N)cc(N)n2)c(C)n1CC1CCCO1 (stereo not drawn) | · | -7.1 | i | · | · | ·
O=C(O)CCCN1C(=O)/C(=C/c2ccc(-c3nc4ccccc4s3)o2)SC1=S | i | 6.3 | i | i | 69.3* | i
O=C(c1ccc2ccccc2c1)C1CCCN(C(=O)c2cnccn2)C1 (stereo not drawn) | i | -3.4 | -4.61* | i | 8.1 | i
CCOc1cc(/C=N/NC(=O)c2cc(C)[nH]n2)ccc1OC(=O)c1ccc([N+](=O)[O-])cc1 | i | -9.8 | · | 100* | 33.8 | i
COc1cccc(NC(=O)C2CC(=O)n3cnnc3S2)c1 (stereo not drawn) | i | 3.1 | i | i | 102.9* | i
O=C(c1ccc(Cl)cc1)C1C2C(=O)N(c3ccccc3)C(=O)C2C2CCCN21 (stereo not drawn) | · | · | i | · | 83.6* | ·
SMILES | CHT inh | HDAC3 inh | TMEM16A act | TMEM16A inh | PHOSPHO1 inh | CHT allo act
CCCC(=O)Oc1ccc(N(C(=O)CCC)S(=O)(=O)c2cccc([N+](=O)[O-])c2)cc1 | i | 50.1* | i | i | -9.4 | i
COc1ccc(C(=O)n2cnc(N)n2)cc1 | i | 70.7* | i | i | 27.4 | i
N#CC(c1ccc(F)cc1)c1ccc(C(=O)c2ccccc2)cc1 (stereo not drawn) | i | 6.0 | i | 100* | -4.9 | i
COc1cccc(/C=N/NC(=O)CSc2nnc(C)n2-c2ccccc2)c1O | i | -2.9 | i | i | 25.8 | i
Cc1cc2oc(=O)cc(CN3CCCc4ccccc43)c2cc1C | i | -3.9 | i | i | 73.8* | i
CC(=O)c1ccc(OCc2cc(C(=O)NC(C)c3cnn(C)c3)no2)cc1 (stereo not drawn) | i | 9.1 | i | i | 61.7* | i
CN(C)c1ccnc2sc(C(N)=O)c(N)c12 | i | 9.0 | i | i | 60.8* | i
COc1ccc(-c2csc(NC(=O)c3ccccc3NS(=O)(=O)c3ccc(C)cc3)n2)cc1 | i | -1.4 | i | 100* | -20.0 | i
CC1CCCCN1C(=S)NCCc1ccccc1 (stereo not drawn) | i | -1.0 | i | i | 88.1* | i
COc1ccc(N(C(=O)c2cc3ccccc3oc2=O)C2C=CS(=O)(=O)C2)cc1 (stereo not drawn) | i | 3.2 | i | i | 60.9* | i
Cc1ccccc1N1CCN(Cc2c(C#N)c3ccccc3n2C)CC1 | i | 3.8 | i | i | 9.2 | i
CCOC(=O)Cc1csc(NC(=O)CN2CCN(CC)CC2)n1 | i | 0.8 | i | i | 44.0 | i
CCSc1nc2c(c(=O)[nH]c(=O)n2C)n1CC(O)COc1ccccc1C (stereo not drawn) | i | 5.0 | -4.57* | i | 3.9 | i
CC(C)CN1C(=O)c2ccc(NC(=O)c3ccco3)cc2C1=O | i | -1.4 | i | i | 32.8 | i
COc1ccccc1NS(=O)(=O)c1ccc(O)c(C(N)=O)c1 | i | -5.4 | i | i | 21.5 | i
Nc1c(C(=O)Nc2ccccc2)sc2nc3c(c(-c4ccco4)c12)CCC3 | i | 3.0 | i | i | 86.6* | i
CCCCn1c(NC(=O)c2ccc(Br)o2)c(S(=O)(=O)c2ccccc2)c2nc3ccccc3nc21 | i | -23.6 | i | 100* | 7.8 | i
CCCSc1nnc(N2C(=O)C(O)=C(C(=O)c3ccco3)C2c2ccccc2F)s1 (stereo not drawn) | i | 8.9 | -4.77* | i | -112.3 | i
O=c1cc(-c2ccccc2Cl)oc2c([N+](=O)[O-])c(O)cc(O)c12 | -12.8* | 12.1 | i | i | -1.4 | i
O=C(CSc1nnc(-c2cnccn2)n1Cc1ccco1)c1ccccc1 | i | 6.2 | i | i | 90.1* | i
Cc1ccc2nc(N3C(=O)C(O)=C(C(=O)c4ccco4)C3c3ccc(C)o3)sc2c1 (stereo not drawn) | i | 4.1 | i | i | 39.0 | i
Cc1cc2oc(=O)sc2cc1NS(=O)(=O)c1ccccc1 | i | 4.8 | i | i | 31.0 | i
Cc1n[nH]c(C)c1N1C(=O)c2cccc3c(Br)ccc(c23)C1=O | -7.37* | -4.3 | i | i | -11.9 | i
O=C(c1ccco1)N1CCN(Cc2cc(=O)c(OCc3cccc(Cl)c3)co2)CC1 | i | 1.5 | i | i | · | i
